In PubChem BioAssay (NCATS):
Results filed as inconclusive are left out. The source made the active and inactive calls. The call rests on the fitted dose curve; in most records, active means well fitted curve in the direction sought with a large enough effect; inconclusive means small, poorly fitted or top-dose-only effect, or another doubt; inactive means no such curve, though single readings can be large; an effect the other way counts as inactive or inconclusive.

How the values were obtained:
[1] = biological target: Rap guanine nucleotide exchange factor 3 (Homo sapiens) (UniProt O95398); assay: Confirmatory qHTS for antagonist of cAMP-regulated guanine nucleotide exchange factor 3 (EPAC1) (AID 1645880); settings: EPAC1 Rap1B-BODIPY-GDP exchange, fluorescence; activity, negative = inhibition: at 115 µM (top of the series); further: nearly all actives have a fitted effect of over 55% in size; further: potency means the concentration at half of the fitted maximal effect;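 on activity, negative = inhibition: plate controls were DMSO only for no effect and full effect of the ATA control for full effect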
Sequence of Rap guanine nucleotide exchange factor 3 (Homo sapiens) (O95398 whole entry, looked up): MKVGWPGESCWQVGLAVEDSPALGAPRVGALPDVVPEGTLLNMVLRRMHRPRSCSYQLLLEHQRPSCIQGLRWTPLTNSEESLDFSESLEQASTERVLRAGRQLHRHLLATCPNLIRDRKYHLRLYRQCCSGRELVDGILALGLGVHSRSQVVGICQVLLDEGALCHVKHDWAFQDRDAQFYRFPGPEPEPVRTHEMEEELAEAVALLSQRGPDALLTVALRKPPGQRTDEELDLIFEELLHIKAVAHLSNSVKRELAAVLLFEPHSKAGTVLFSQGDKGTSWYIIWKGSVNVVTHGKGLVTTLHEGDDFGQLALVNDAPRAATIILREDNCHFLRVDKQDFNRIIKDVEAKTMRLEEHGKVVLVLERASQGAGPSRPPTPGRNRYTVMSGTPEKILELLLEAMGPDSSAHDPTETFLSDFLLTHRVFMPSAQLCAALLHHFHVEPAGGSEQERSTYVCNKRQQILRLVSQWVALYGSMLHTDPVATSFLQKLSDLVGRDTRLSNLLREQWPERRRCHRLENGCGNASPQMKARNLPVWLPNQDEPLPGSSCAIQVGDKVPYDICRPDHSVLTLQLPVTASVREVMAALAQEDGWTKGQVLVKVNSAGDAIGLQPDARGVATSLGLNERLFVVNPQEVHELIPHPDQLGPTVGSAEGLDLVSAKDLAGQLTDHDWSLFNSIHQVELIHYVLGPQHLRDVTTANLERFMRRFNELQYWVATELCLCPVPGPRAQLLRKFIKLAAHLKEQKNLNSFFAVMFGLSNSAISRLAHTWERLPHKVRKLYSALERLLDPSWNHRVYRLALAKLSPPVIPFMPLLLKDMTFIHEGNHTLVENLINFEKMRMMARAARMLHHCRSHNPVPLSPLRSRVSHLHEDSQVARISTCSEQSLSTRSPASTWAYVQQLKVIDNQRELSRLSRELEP
Method in brief: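 Nucleotide exchange uses 100 nM EPAC1, 250 nM RAP1B-BODIPY-GDP and 50 uM GDP, with compounds in a concentration-titration series. After 5 min at room temperature, fluorescence (480 nm ex/540 nm em) is read every 5 min for 30 min. Data are normalized to control ATA and DMSO.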

[2] = biological target: Rap guanine nucleotide exchange factor 3 (Homo sapiens) (UniProt O95398); assay: Confirmatory qHTS for agonist of cAMP-regulated guanine nucleotide exchange factor 3 (EPAC1) (AID 1645881);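 further: EPAC1 catalysed release of BODIPY-GDP from Rap1B seen as fluorescence loss; 100% = effect of cAMP agonist control; nearly all actives have a fitted effect of over 75% in size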
[3] = biological target: Rap guanine nucleotide exchange factor 4 (Homo sapiens) (UniProt Q8WZA2); assay: Confirmatory qHTS for agonist of cAMP-regulated guanine nucleotide exchange factor 4 (EPAC2) (AID 1645884);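 further: nucleotide exchange releases bodipy-GDP from Rap1 and this lowers its fluorescence; on the % scale 0 is the no-effect control and ±100 the full control effect; nearly all actives have a fitted effect of over 65% in size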
Sequence of Rap guanine nucleotide exchange factor 4 (Homo sapiens) (Q8WZA2 whole entry, looked up): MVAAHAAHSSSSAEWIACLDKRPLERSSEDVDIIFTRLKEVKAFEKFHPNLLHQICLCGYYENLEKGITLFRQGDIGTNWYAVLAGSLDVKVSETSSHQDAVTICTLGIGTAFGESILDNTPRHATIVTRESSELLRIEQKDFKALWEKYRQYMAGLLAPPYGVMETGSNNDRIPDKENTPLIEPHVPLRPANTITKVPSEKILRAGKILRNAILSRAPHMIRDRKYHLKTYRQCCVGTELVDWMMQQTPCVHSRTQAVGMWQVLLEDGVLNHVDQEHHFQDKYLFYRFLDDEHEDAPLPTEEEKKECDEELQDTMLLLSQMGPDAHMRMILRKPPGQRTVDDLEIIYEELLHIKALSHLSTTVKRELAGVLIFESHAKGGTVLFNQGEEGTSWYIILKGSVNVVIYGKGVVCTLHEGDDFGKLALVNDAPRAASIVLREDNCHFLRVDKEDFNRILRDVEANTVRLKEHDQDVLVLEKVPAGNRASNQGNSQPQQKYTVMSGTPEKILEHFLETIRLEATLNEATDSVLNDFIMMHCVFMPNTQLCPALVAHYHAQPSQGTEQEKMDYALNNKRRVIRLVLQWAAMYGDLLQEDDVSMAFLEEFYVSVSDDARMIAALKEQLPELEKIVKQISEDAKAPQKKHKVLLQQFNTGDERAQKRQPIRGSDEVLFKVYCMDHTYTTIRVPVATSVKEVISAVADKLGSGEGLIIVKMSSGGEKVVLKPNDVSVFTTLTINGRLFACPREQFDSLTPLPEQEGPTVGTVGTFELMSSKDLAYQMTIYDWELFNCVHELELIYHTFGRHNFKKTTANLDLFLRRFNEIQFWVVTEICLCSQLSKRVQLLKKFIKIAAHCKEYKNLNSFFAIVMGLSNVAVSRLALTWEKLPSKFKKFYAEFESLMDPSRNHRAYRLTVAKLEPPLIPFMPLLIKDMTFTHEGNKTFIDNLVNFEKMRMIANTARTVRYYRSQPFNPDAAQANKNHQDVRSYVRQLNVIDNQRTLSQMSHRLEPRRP

[4] = biological target: Rap guanine nucleotide exchange factor 4 (Homo sapiens) (UniProt Q8WZA2); assay: Confirmatory qHTS for antagonist of cAMP-regulated guanine nucleotide exchange factor 4 (EPAC2) (AID 1645885); further: nearly all actives have a fitted effect of over 25% in size; further: potency means the concentration at half of the fitted maximal effect; on activity change, negative = inhibition: on the % scale 0 is the no-effect control and ±100 the full control effect
[5] = biological target: Rap guanine nucleotide exchange factor 3 (Homo sapiens) (UniProt O95398); assay: Counterscreen qHTS for antagonist of cAMP-regulated guanine nucleotide exchange factor 3 (EPAC1) (AID 1645888);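 further: fluorescence loss as bound BODIPY-GDP is released from Rap1B; % of control where 0% means no effect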
Method in brief: (§1)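 Measured: fluorescence of BODIPY-GDP bound to Rap1B, which falls as exchange proceeds. Conditions include 50 uM competing GDP, 5 and 30 min reads, and a later cAMP challenge for antagonist detection.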

[6] = biological target: Rap guanine nucleotide exchange factor 3 (Homo sapiens) (UniProt O95398); assay: Counterscreen qHTS for agonist of cAMP-regulated guanine nucleotide exchange factor 3 (EPAC1) (AID 1645889); further: % of control where 0% means no effect; nearly all actives have a fitted effect of over 40% in size
Method in brief: as §1

O=C(NC1CCC(O)CC1)c1ccc(S(=O)(=O)NCc2ccco2)cc1 (stereo not given)
inactive: Potency [1] | Potency [2] | Potency [3] | Potency [4] | Potency [5] | Potency [6]

Cc1ccc2c(c1)NC(=O)C(CC(=O)N(C)Cc1ccccc1)O2 (stereo not given)
inactive: Potency [1] | Potency [2] | activation [3] 3.24% [at 17.1 µM, percent relative to cAMP agonist control] | Potency [4] | activity change, negative = inhibition [5] -5.86% [at 30.8 µM] | activation [6] 9.9% [at 30.8 µM]

Cc1cc(-c2ccc(F)cc2)n2ncc(-c3ccccc3)c2n1
inactive: Potency [1] | Potency [2] | Potency [3] | Potency [4] | Potency [5] | Potency [6]

CCc1ccc(C(=O)c2cn(CC(=O)Nc3cccc(OC)c3)c3ccc(OC)cc3c2=O)cc1
active: Potency [1] 53.6 µM
inactive: Potency [2] | Potency [3] | Potency [4] | Potency [5] | Potency [6]

Cn1c(C(O)c2ccc(Br)cc2)nc(Cl)c1Cl (stereo not given)
inactive: Potency [1] | Potency [2] | activation [3] -7.53% [at 17.1 µM, percent relative to cAMP agonist control] | Potency [4] | activity change, negative = inhibition [5] -0.272% [at 30.8 µM] | activation [6] 8.17% [at 30.8 µM]

CN(CC(=O)Nc1ccccc1Sc1ccccc1)C1CCCCC1
inactive: Potency [1] | Potency [2] | Potency [3] | Potency [4] | Potency [5] | Potency [6]

O=S(=O)(N/N=C/c1cccnc1)c1ccc(Cl)c(Cl)c1
inactive: Potency [1] | Potency [2] | activation [3] 4.19% [at 17.1 µM, percent relative to cAMP agonist control] | Potency [4] | activity change, negative = inhibition [5] -14.7% [at 30.8 µM] | activation [6] 6.45% [at 30.8 µM]

O=C(c1ccco1)N(CCC(c1ccccc1)c1ccco1)Cc1ccccc1 (stereo not given)
inactive: Potency [2] | activation [3] 1.75% [at 17.1 µM, percent relative to cAMP agonist control] | Potency [4] | activity change, negative = inhibition [5] -8.3% [at 30.8 µM] | activation [6] 15.8% [at 30.8 µM]
active: Potency [1] 44.7 µM

Cc1ccc(S(=O)(=O)Nc2cc(C(=O)NCCN3CCCC3)ccc2N2CCCCC2)cc1
inactive: Potency [1] | Potency [2] | Potency [3] | Potency [4] | Potency [5] | Potency [6]

Cc1ccc(S(=O)(=O)NCCC(=O)N2CCC(Cc3ccccc3)CC2)cc1
inactive: Potency [1] | Potency [2] | activation [3] 3.1% [at 17.1 µM, percent relative to cAMP agonist control] | Potency [4] | activity change, negative = inhibition [5] -15.5% [at 30.8 µM] | activation [6] 8.49% [at 30.8 µM]

COc1ccc(C(=O)Nc2cccc(/C=C(/CCC(=O)O)c3nc4ccccc4s3)c2)cc1
inactive: Potency [2] | Potency [3] | Potency [4] | Potency [5] | Potency [6]
active: Potency [1] 15.1 µM

Cc1ccc(S(=O)(=O)NN2C(=O)/C(=C/c3cccnc3)SC2=S)cc1
active: Potency [1] 42.6 µM
inactive: Potency [2] | Potency [3] | Potency [4] | Potency [5] | Potency [6]

O=C(COC(=O)Cc1c(Cl)cccc1Cl)NCC1CCCO1 (stereo not given)
active: Potency [4] 75.7 µM
inactive: Potency [1] | Potency [2] | Potency [3] | Potency [5] | Potency [6]

CCCCNC(=O)c1cc(-c2ccc3c(c2)OCO3)on1
inactive: Potency [1] | Potency [2] | Potency [3] | Potency [4] | Potency [5] | Potency [6]

COc1ccc([C@@H]2[C@@H]3C(=O)N(C(C)(C)C)C(=O)[C@@H]3[C@]3(Cc4ccccc4)C(=O)N(c4cccc(Br)c4)C(=O)N23)cc1
inactive: Potency [1] | Potency [2] | activation [3] 2.72% [at 17.1 µM, percent relative to cAMP agonist control] | Potency [4] | activity change, negative = inhibition [5] -15.9% [at 30.8 µM] | activation [6] 10.3% [at 30.8 µM]

COc1ccc(NC(=O)N2CCN3CCCCC3C2)cc1OC (stereo not given)
inactive: Potency [1] | Potency [2] | Potency [3] | Potency [4] | Potency [5] | Potency [6]

Cc1sc2ncnc(N3CCC(C(=O)Nc4ccccc4C(C)(C)C)CC3)c2c1C
inactive: Potency [1] | Potency [2] | Potency [3] | Potency [4] | Potency [5] | Potency [6]

O=c1c2cc([N+](=O)[O-])cc([N+](=O)[O-])c2[nH]n1-c1ccccc1
inactive: Potency [2] | activation [3] 3.37% [at 17.1 µM, percent relative to cAMP agonist control] | Potency [4] | activity change, negative = inhibition [5] -31.5% [at 30.8 µM] | activation [6] 10.6% [at 30.8 µM]
active: Potency [1] 35.5 µM

COc1cccc(-n2ccn(CC(=O)NCc3ccc(C)cc3)c(=O)c2=O)c1
inactive: Potency [1] | Potency [2] | Potency [3] | Potency [4] | Potency [5] | Potency [6]

CCOC(=O)C1(c2ccccc2)SC(C(=O)OCC)(c2ccccc2)S1 (stereo not given)
inactive: Potency [1] | Potency [2] | Potency [3] | Potency [5] | Potency [6]
active: Potency [4] 53.6 µM
